Many of the other results were omitted from the sample, so hits are more common in it than they were.
CBX7 inh: inhibitors of human CBX7 binding to H3K27me3 peptide; AID 1224903; normalised signal (fraction of DMSO) (no concentration beside the values); hit rate 1.1% among 66,000; O95931; AlphaScreen His6-CBX7 / biotin-H3K27me3 peptide binding; active compounds read low; in the data active = normalised signal below about 0.5
Target sequence (O95931 whole entry, looked up): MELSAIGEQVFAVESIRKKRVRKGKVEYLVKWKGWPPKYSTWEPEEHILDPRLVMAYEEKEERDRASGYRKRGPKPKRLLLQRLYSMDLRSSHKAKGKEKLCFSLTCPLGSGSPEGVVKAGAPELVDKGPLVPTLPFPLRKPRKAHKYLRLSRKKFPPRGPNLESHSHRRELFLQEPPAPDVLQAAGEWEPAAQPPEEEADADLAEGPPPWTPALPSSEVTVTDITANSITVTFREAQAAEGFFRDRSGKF
Of the large screens only hits and unclear results are named; the others gave an inactive call.

Cc1ccccc1NC(=O)c1nc[nH]c1C(=O)Nc1ccccc1C	none
CC(=O)c1cccc(Nc2nc(-c3c(C)nc4ncccn34)cs2)c1	none
O=C(Nc1ccc(Br)cc1)c1ccccc1C(=O)c1ncc[nH]1	none
CCn1c(SCC(=O)Nc2ccccc2OC)nnc1-c1c[nH]c2ccccc12	none
CCOc1ccc(Nc2nc(-c3c(C)nc4sccn34)cs2)cc1	none
O=C(Cc1ccc(-n2c(=O)[nH]c3ccsc3c2=O)cc1)NCCc1c[nH]c2ccccc12	none
Cc1ccc(Cn2c(COc3ccc(C)cc3)nc3ccccc32)cc1	none
CCOC(=O)N1CCc2c(sc(NCc3cccs3)c2C(=O)Nc2ccc(OC)cc2OC)C1	none
COc1ccc(-c2nnc(Nc3ccc(Cl)c(Cl)c3)c3ccccc23)cc1	none
COc1ccc(-c2csc(NC(=O)c3ccc(Oc4ccccc4)cc3)n2)c(OC)c1	none
Cc1ccc(C)c(-c2csc(Nc3ccc(F)cc3)n2)c1	none
COc1ccccc1-c1csc(NC(=O)c2ccc(S(=O)(=O)N(C)c3ccccc3)cc2)n1	none
Cc1ccc(-n2ncc3c(NCc4cccnc4)ncnc32)c(C)c1	none
CCOC(=O)c1cnc2c(OC)cccc2c1NCc1ccccc1OC	none
Cc1ccc(Nc2nc(-c3ccc(-c4ccccc4)cc3)cs2)cc1Cl	none
CC(C)(C)OC(=O)N1CCC(c2c(C(=O)Nc3ccc(Cl)cc3)cnn2-c2ccccc2)CC1	none
Cc1cccc(C)c1Nc1c(-c2ccccc2)nc2ncccn12	none
COC(=O)CC1Oc2ccc(Cl)cc2NC1=O (stereo unspecified)	none
Cn1nc(-c2ccc(N3CCOCC3)c(NC(=O)c3cccs3)c2)c2ccccc2c1=O	none
COc1ccc(-n2cnc3cc(NC(=O)c4ccccc4)ccc32)cc1	none
O=S(=O)(Nc1nccs1)c1ccc(Nc2nnc(-c3ccccc3)c3ccccc23)cc1	CBX7 inh 0.046
CCc1c(C)nc2c(-c3ccc(Cl)cc3)c[nH]n2c1=O	none
Cc1[nH]nc(-c2ccc(O)c(C)c2O)c1Oc1ccccc1	none
Fc1ccc(-c2cc(C(F)(F)F)n3ncnc3n2)cc1	CBX7 inh 0.47
O=C(COc1ccccc1)Nc1ccc2c(c1)nc1n2CCN(Cc2ccccc2)C1	none
O=C(Nc1nc(-c2ccccn2)cs1)c1ccc(Oc2ccccc2)cc1	CBX7 inh 0.116
CCOc1ccccc1NC(=O)CSc1nccn1-c1cc(C)cc(C)c1	none
CCCN1CCN(C(=O)C2CCCN(c3nc4ccc(OCC)cc4s3)C2)CC1 (stereo unspecified)	CBX7 inh 0.29
COc1ccccc1NC(=O)c1cccnc1NCCO	none
CC(C)(C)n1cnc2cc(NCc3cccc(Br)c3)ccc21	none
COc1cccc(C(=O)Nc2c3c(nn2-c2cccc(Cl)c2)CSC3)c1	none
CCC(=C(c1ccc(OC)cc1)c1ccc(OC)cc1)c1cn(CC(O)CN2CCN(C)CC2)c2ccccc12 (stereo unspecified)	CBX7 inh 0.35
CCCn1cnc2cc(NCc3cccc(Br)c3)ccc21	CBX7 inh 0.33
O=C(NCC1(c2ccccc2)CCCC1)c1ccc(Cl)cc1Cl	none
CCOc1ccc(-n2nc(C(=O)Nc3ccc(C)c(F)c3)c3ccccc3c2=O)cc1	none
CC(=O)Nc1nc(-c2ccc(Oc3ccccc3)cc2)cs1	none
Cc1cc2ncn(C(C)c3ccccc3)c2cc1C (stereo unspecified)	none
CC(NC(=O)C(=O)NCc1ccccn1)C(c1cccs1)N1CCN(c2ccccc2)CC1 (stereo unspecified)	none
CC(C)(C)c1ccc2c(c1)N(CC(=O)NCCc1ccccc1)C(=O)CO2	CBX7 inh 0.407
Cc1ccc2oc(-c3cccc(NC(=O)c4ccccc4Cl)c3)nc2c1	none
Cc1cc(C)cc(NS(=O)(=O)c2ccc3c(c2)CCN3C(=O)CCC(=O)O)c1	none
CCn1cnc2cc(NCc3cccc(Br)c3)ccc21	CBX7 inh 0.45
CCOc1ccc(NCc2nc3ccccc3n2CCOc2ccccc2)cc1	CBX7 inh 0.184
Cc1sc2ncn(CC(=O)NCCCC(=O)NC(C)C)c(=O)c2c1C	none
Cc1cc(C)cc(N2CC(c3nc4ccccc4n3Cc3ccccc3F)CC2=O)c1 (stereo unspecified)	none
Cc1cccc(NC(=O)c2cccc(S(=O)(=O)N3CCCCCC3)c2)c1	none
CCOCCn1cnc2sc(C(=O)NCCCN(CC)CC)c(C)c2c1=O	none
COc1cccc(C(=O)NCCc2cc3cc(C)c(C)cc3[nH]c2=O)c1	none
Cc1ccc2oc(-c3cccc(NC(=O)c4ncn[nH]4)c3)nc2c1	CBX7 inh 0.076
COc1ccc(C(CC(=O)c2ccco2)Sc2cccc3cccnc23)cc1OC (stereo unspecified)	CBX7 inh 0.00504
Cc1ccccc1Cc1c(C)nc2c(C(=O)NCc3ccccn3)cnn2c1C	none
N#Cc1nc(COc2ccccc2)oc1N1CCCCC1	none
COc1cccc(OC)c1C(=O)Nc1cccc(-c2nc3cc(C)ccc3o2)c1	none
CCN1CCN(c2ncc(C(=O)O)c3ccccc23)CC1	none
O=C(Nc1ccccc1C(=O)Nc1ccccc1Cl)c1ccccc1	none
O=C(c1ccc2c(c1)N(Cc1ccccc1)CCS2)N1CCN(c2ccccn2)CC1	none
COc1ccc(C2CC(c3cccnc3)Nc3ncnn32)cc1 (stereo unspecified)	none
CCN1CCCc2cc(CN(CCN3CCOCC3)C(=O)Nc3ccc(Cl)cc3)ccc21	none
CCOc1ccc(-n2c(-c3ccccc3F)nc3c(cnn3-c3ccccc3)c2=O)cc1	none
COc1ccc(-c2nnc(Nc3ccc(Cl)cc3)c3ccccc23)cc1	none
COCCN1Cc2cccc(C(=O)Nc3ccc(C(C)C)cc3)c2C1=O	none
CCCN1CCCc2cc(CN(CCCN3CCOCC3)C(=O)Nc3ccc(OCC)cc3)ccc21	none
CCOc1ccc2nc(N3CCCC(C(=O)NCCCN4CCOCC4)C3)sc2c1 (stereo unspecified)	none
COc1cccc(-n2ccnc2SCC(=O)Nc2ccccc2F)c1	none
O=C(c1ccc2c(c1)N(Cc1ccccc1)CCS2)N1CCCCCC1	CBX7 inh 0.46
CN(c1ccccc1)S(=O)(=O)c1ccc(C(=O)Nc2nc(-c3ccccn3)cs2)cc1	CBX7 inh 0.167
Cc1ccc(C(=O)N2CCn3c2nc2ccccc23)cc1	none
COc1ccc(-c2cc(C(=O)NCCCN(C)C)c3ccccc3n2)c(OC)c1	none
O=C(NCC1CCCO1)C1CCCN(c2nc3ccccc3[nH]2)C1 (stereo unspecified)	none
COc1cccc(Nc2nc(-c3ccc(OC)c(Br)c3)cs2)c1	none
CCOc1ccc(NC(=O)N(CCN2CCOCC2)Cc2ccc3c(c2)CCCN3CC)cc1	none
Cc1cccc(N2CCN(C(=O)CN3C(=O)CC(C)(C)Sc4ccccc43)CC2C)c1 (stereo unspecified)	none
Cc1cc(C(F)(F)F)nc(NC(C)c2ccccc2)n1 (stereo unspecified)	none
CCOc1ccc2nc(N3CCCC(C(=O)N4CCN(c5ccc(OC)cc5)CC4)C3)sc2c1 (stereo unspecified)	none
Cc1nnc(Nc2ccc(S(=O)(=O)Nc3nccs3)cc2)c2ccccc12	CBX7 inh 0.49
NS(=O)(=O)c1ccc(Nc2nnc(-c3ccc(O)cc3)c3ccccc23)cc1	none
COc1ccc(Br)cc1CN(CCc1ccc2c(c1)OCO2)Cc1cccnc1	none

From PubChem
